Laboratory results taken from article PMC5540273 (PLoS ONE, 2017).

Experiments:
Conditions in all cases: concentration: 1 μM, replicates: in singlicate; n = 1
ACVR1 = tested on: ACVR1
ACVR2A = tested on: ACVR2A
ACVR2B = tested on: ACVR2B
ACVRL1 = tested on: ACVRL1
ADCK3 = tested on: T1, ADCK3
T1 construct: gene CABC1

ADCK4 = tested on: ADCK4
AKT1 = tested on: AKT1
AKT2 = tested on: AKT2
AKT3 = tested on: AKT3
ALK = tested on: ALK
AMPK-alpha1 = tested on: T2, AMPK-alpha1
T2 construct: gene PRKAA1

AMPK-alpha2 = tested on: T3, AMPK-alpha2
T3 construct: gene PRKAA2

ANKK1 = tested on: ANKK1
ARK5 = tested on: T4, ARK5
T4 construct: gene NUAK1

ASK1 = tested on: T5, ASK1
T5 construct: gene MAP3K5

ASK2 = tested on: T6, ASK2
T6 construct: gene MAP3K6

AURKA = tested on: AURKA
AURKB = tested on: AURKB
AURKC = tested on: AURKC
AXL = tested on: AXL
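Further: KINOMEscan kinase panel screen.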

| SMILES | %Inh (ACVR1) [%] | %Inh (ACVR2A) [%] | %Inh (ACVR2B) [%] | %Inh (ACVRL1) [%] | %Inh (ADCK3) [%] | %Inh (ADCK4) [%] | %Inh (AKT1) [%] | %Inh (AKT2) [%] | %Inh (AKT3) [%] | %Inh (ALK) [%] | %Inh (AMPK-alpha1) [%] | %Inh (AMPK-alpha2) [%] | %Inh (ANKK1) [%] | %Inh (ARK5) [%] | %Inh (ASK1) [%] | %Inh (ASK2) [%] | %Inh (AURKA) [%] | %Inh (AURKB) [%] | %Inh (AURKC) [%] | %Inh (AXL) [%] |
| --- | --- | --- | --- | --- | --- | --- | --- | --- | --- | --- | --- | --- | --- | --- | --- | --- | --- | --- | --- | --- |
| Fc1ccc(-c2nc3n(c2-c2ccncc2)CCS3)cc1 [GI98581] | 0 | 0 | 20 | 0 | 13 | 23 | 0 | 13 | 9 | 28 | 14 | 0 | 0 | 0 | 5 | 13 | 0 | 0 | 43 | 6 |
| Cc1ccc(NC(=O)Nc2ccccc2F)cc1-c1ccc(C(=O)Nc2ccncc2)cc1 [GSK1398477] | 32 | 21 | 14 | 5 | 22 | 25 | 0 | 22 | 0 | 25 | 7 | 23 | 0 | 8 | 12 | 21 | 0 | 0 | 27 | 25 |
| Cc1ccccc1Cn1ccn2c(=O)cc(N3CCOCC3)nc12 [GSK2269905] | 25 | 0 | 0 | 0 | 16 | 17 | 0 | 16 | 0 | 28 | 0 | 1 | 10 | 5 | 0 | 0 | 0 | 30 | 0 | 9 |
| COc1nccc(-c2c(-c3ccc(F)cc3)ncn2CCCN2CCOCC2)n1 [SB-282852] | 0 | 0 | 0 | 0 | 0 | 18 | 0 | 3 | 3 | 25 | 77 | 0 | 0 | 0 | 0 | 0 | 23 | 42 | 0 | 0 |
| Cc1ccc(NC(=O)Nc2ccc(Cl)c(C(F)(F)F)c2)cc1-c1ccc(C(=O)Nc2ccncc2)cc1 [GSK1398470] | 1 | 0 | 0 | 0 | 14 | 2 | 0 | 16 | 0 | 0 | 2 | 16 | 15 | 14 | 0 | 0 | 0 | 0 | 8 | 17 |
| CS(=O)(=O)Cc1ccc(Nc2nccc(-c3c(-c4cccc(NC(=O)C5CCCCC5)c4)nn4ncccc34)n2)cc1 [GSK350559] | 18 | 0 | 0 | 0 | 24 | 0 | 23 | 4 | 0 | 29 | 2 | 2 | 0 | 0 | 0 | 34 | 9 | 15 | 49 | 18 |
| COc1ccc2cc(-c3nc(-c4ccccc4C(C)C)[nH]c3-c3ccncc3)ccc2c1 [SB-660566] | 17 | 0 | 0 | 34 | 5 | 17 | 0 | 41 | 0 | 38 | 17 | 0 | 6 | 18 | 16 | 3 | 5 | 30 | 0 | 36 |
| O=C1NC(=O)C(c2ccc(Cl)cc2)=C1Nc1ccc(O)cc1 [SB-340867] | 11 | 0 | 0 | 0 | 0 | 0 | 1 | 0 | 0 | 0 | 0 | 0 | 0 | 0 | 0 | 0 | 0 | 9 | 0 | 18 |
| COc1cccc(C2=C(Nc3cc(Cl)c(O)c(Cl)c3)C(=O)NC2=O)c1 [SB-390767] | 20 | 0 | 2 | 19 | 1 | 0 | 0 | 0 | 0 | 29 | 8 | 0 | 0 | 26 | 4 | 7 | 0 | 0 | 8 | 0 |
| CNc1cc(-c2ccc3c(N)n[nH]c3c2)nc(N)n1 [GSK2224810] | 29 | 43 | 56 | 0 | 13 | 13 | 0 | 0 | 0 | 5 | 0 | 0 | 10 | 0 | 0 | 0 | 4 | 0 | 10 | 0 |
| COc1ccc(Nc2nccc(-c3ccc(NC(=O)c4cc5cc(F)ccc5[nH]4)cc3)n2)cc1 [GSK1229496] | 0 | 0 | 0 | 0 | 5 | 29 | 0 | 0 | 0 | 17 | 0 | 0 | 0 | 0 | 2 | 0 | 0 | 5 | 0 | 0 |
| CC[C@@H]1CO[C@H](C(=O)Nc2ccccc2)CN1c1cc(-c2ccc3c(N)n[nH]c3c2)nc(NC)n1 [GSK2376236] | 0 | 0 | 0 | 0 | 27 | 12 | 0 | 15 | 0 | 0 | 0 | 1 | 0 | 14 | 4 | 0 | – | 0 | 48 | 0 |
| COc1ccc(CSc2nnc(-c3ccc4nccn4c3)o2)cc1C(F)(F)F | 0 | 7 | 15 | 21 | 6 | 6 | 13 | 4 | 44 | 29 | 3 | 9 | 0 | 9 | 0 | 44 | 0 | 22 | 15 | 20 |
| CC(C)c1ccc(O)cc1Nc1ccnc2ccc(C(F)(F)F)cc12 [GW482059] | 0 | 43 | 0 | 19 | 0 | 2 | 0 | 0 | 0 | 15 | 20 | 13 | 0 | 0 | 1 | 0 | 0 | 0 | 0 | 14 |
| COc1ccc(-c2coc3ccc(-c4nnc(C)o4)cc23)cc1 | 0 | 5 | 0 | 27 | 9 | 0 | 8 | 0 | 2 | 0 | 0 | 3 | 0 | 0 | 0 | 10 | 0 | 18 | 0 | 0 |
| CC(=O)c1cccc(NC(=O)NC2CCN(c3ccnc(Nc4ccc(F)cc4)n3)C2)c1 (stereo not shown) [GSK1379710] | 0 | 10 | 13 | 0 | 25 | 41 | 0 | 2 | 0 | 25 | 0 | 0 | 19 | 31 | 20 | 0 | 12 | 0 | 21 | 5 |
